# Results from the supplement of paper PMC8728848.
# Shown is part of a subset that was picked to be rich in the strongest signals.
# Tests used:
# Test in all cases: glycan array binding signal (z-score within array); higher = stronger binding
# Details in all cases: glycan notation: IUPAC condensed, linker removed
# [1] = molecular target: Fuc(a1-2)Gal(b1-3)GlcNAc(b1-3)Gal(b1-4)Glc
# Summary of the method: (§1)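 From the Consortium for Functional Glycomics database, 3228 arrays were curated, keeping only those whose protein sequence was available. Binding is given as a within-array Z-score averaged across arrays sharing a protein sequence and across linkers. Negative Z-scores can be read as non-binding.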
# [2] = molecular target: Fuc(a1-2)Gal(b1-3)GlcNAc(b1-3)[Gal(b1-4)GlcNAc(b1-6)]Gal(b1-4)Glc
# Summary of the method: as §1
# [3] = molecular target: Fuc(a1-2)Gal(b1-4)GlcNAc(b1-2)[Fuc(a1-2)Gal(b1-4)GlcNAc(b1-4)]Man(a1-3)[Fuc(a1-2)Gal(b1-4)GlcNAc(b1-2)Man(a1-6)]Man(b1-4)GlcNAc(b1-4)GlcNAc
# Summary of the method: as §1
# [4] = molecular target: Fuc(a1-2)Gal6S(b1-4)Glc6S
# Summary of the method: as §1
# Fuc(a1-2)[Gal(a1-3)]Gal = molecular target: Fuc(a1-2)[Gal(a1-3)]Gal
# Summary of the method: as §1
# [5] = molecular target: Fuc(a1-2)[Gal(a1-3)]Gal(b1-3)GlcNAc
# Summary of the method: as §1
# [6] = molecular target: Fuc(a1-2)[GalNAc(a1-3)]Gal(b1-4)GlcNAc
# Summary of the method: as §1
# [7] = molecular target: Fuc(a1-2)[GalNAc(a1-3)]Gal(b1-4)GlcNAc(b1-3)GalNAc
# Summary of the method: as §1
# [8] = molecular target: Fuc(a1-2)[GalNAc(b1-3)]Gal
# Summary of the method: as §1
# [9] = molecular target: Fuc(a1-3)[Gal(b1-4)]GlcNAc(b1-4)Gal(b1-4)[Fuc(a1-3)]GlcNAc
# Summary of the method: as §1
# [10] = molecular target: Fuc(a1-3)[Gal(b1-4)]GlcNAc6S
# Summary of the method: as §1
# [11] = molecular target: Fuc(a1-3)[Gal3S(b1-4)]GlcNAc6S
# Summary of the method: as §1
# [12] = molecular target: Gal(a1-3)Gal(b1-3)[Fuc(a1-4)]GlcNAc(b1-2)Man(a1-3)[Gal(a1-3)Gal(b1-3)[Fuc(a1-4)]GlcNAc(b1-2)Man(a1-6)]Man(b1-4)GlcNAc(b1-4)GlcNAc
# Summary of the method: as §1
# Gal(a1-3)Gal(b1-4)GlcNAc = molecular target: Gal(a1-3)Gal(b1-4)GlcNAc
# Summary of the method: as §1
# [13] = molecular target: Gal(b1-3)GlcNAc(b1-3)Gal(b1-4)[Fuc(a1-3)]GlcNAc(b1-6)[Gal(b1-3)GlcNAc(b1-3)]Gal(b1-4)Glc
# Summary of the method: as §1
# [14] = molecular target: Gal(b1-3)[Neu5Ac(b2-6)]GalNAc
# Summary of the method: as §1
# [15] = molecular target: Gal(b1-4)GlcNAc(b1-2)Man(a1-3)[Gal(b1-4)GlcNAc(b1-2)Man(a1-6)]Man(b1-4)GlcNAc(b1-4)GlcNAc
# Summary of the method: as §1
# [16] = molecular target: Gal(b1-4)GlcNAc(b1-3)Gal(b1-4)GlcNAc(b1-2)Man(a1-3)[Gal(b1-4)GlcNAc(b1-3)Gal(b1-4)GlcNAc(b1-2)Man(a1-6)]Man(b1-4)GlcNAc(b1-4)[Fuc(a1-6)]GlcNAc
# Summary of the method: as §1
# [17] = molecular target: Gal(b1-4)GlcNAc(b1-6)[Gal(b1-4)GlcNAc(b1-3)]GalNAc
# Summary of the method: as §1
# Gal(b1-6)Gal = molecular target: Gal(b1-6)Gal
# Summary of the method: as §1
# Gal3S(b1-3)GlcNAc = molecular target: Gal3S(b1-3)GlcNAc
# Summary of the method: as §1
# Gal3S(b1-4)Glc = molecular target: Gal3S(b1-4)Glc
# Summary of the method: as §1
# Gal3S(b1-4)Glc6S = molecular target: Gal3S(b1-4)Glc6S
# Summary of the method: as §1
# Gal3S(b1-4)GlcNAc = molecular target: Gal3S(b1-4)GlcNAc
# Summary of the method: as §1
# Gal3S(b1-4)GlcNAc6S = molecular target: Gal3S(b1-4)GlcNAc6S
# Summary of the method: as §1
# [18] = molecular target: Gal3S(b1-4)[Fuc(a1-3)]GlcNAc6S
# Summary of the method: as §1
# GalNAc(a1-3)Gal = molecular target: GalNAc(a1-3)Gal
# Summary of the method: as §1
# GalNAc(b1-3)GalNAc = molecular target: GalNAc(b1-3)GalNAc
# Summary of the method: as §1
# GalNAc3S(b1-4)GlcNAc = molecular target: GalNAc3S(b1-4)GlcNAc
# Summary of the method: as §1
# Glc(b1-4)Glc = molecular target: Glc(b1-4)Glc
# Summary of the method: as §1
binder,measurement,setting,value
"MAA (Maackia amurensis), P0DKL3 (protein) MATSNSKPTQVLLATFLTFFFLLLNNVNSSDELSFTINNFVPNEADLLFQGEASVSSTGVLQLTRVENGQPQKYSVGRALYAAPVRIWDNTTGSVASFSTSFTFVVKAPNPDITSDGLAFYLAPPDSQIPSGSVSKYLGLFNNSNSDSSNQIVAVELDTYFAHSYDPWDPNYRHIGIDVNGIESIKTVQWDWINGGVAFATITYLAPNKTLIASLVYPSNQTTFSVAASVDLKEILPEWVRVGFSAATGYPTEVETHDVLSWSFTSTLEANCDAATENNVHIARYTA",glycan array binding signal (z-score),[1],-0.221
same,glycan array binding signal (z-score),[2],-0.262
same,glycan array binding signal (z-score),[3],-0.059
same,glycan array binding signal (z-score),[4],-0.191
same,glycan array binding signal (z-score),Fuc(a1-2)[Gal(a1-3)]Gal,-0.152
same,glycan array binding signal (z-score),[5],-0.153
same,glycan array binding signal (z-score),[6],-0.228
same,glycan array binding signal (z-score),[7],-0.128
same,glycan array binding signal (z-score),[8],-0.178
same,glycan array binding signal (z-score),[9],-0.094
same,glycan array binding signal (z-score),[10],-0.2
same,glycan array binding signal (z-score),[11],2.89
same,glycan array binding signal (z-score),[12],0.162
same,glycan array binding signal (z-score),Gal(a1-3)Gal(b1-4)GlcNAc,-0.243
same,glycan array binding signal (z-score),[13],-0.145
same,glycan array binding signal (z-score),[14],-0.219
same,glycan array binding signal (z-score),[15],-0.204
same,glycan array binding signal (z-score),[16],0.122
same,glycan array binding signal (z-score),[17],-0.204
same,glycan array binding signal (z-score),Gal(b1-6)Gal,-0.212
same,glycan array binding signal (z-score),Gal3S(b1-3)GlcNAc,1.5
same,glycan array binding signal (z-score),Gal3S(b1-4)Glc,5.2
same,glycan array binding signal (z-score),Gal3S(b1-4)Glc6S,6.87
same,glycan array binding signal (z-score),Gal3S(b1-4)GlcNAc,6.25
same,glycan array binding signal (z-score),Gal3S(b1-4)GlcNAc6S,4.71
same,glycan array binding signal (z-score),[18],7.75
same,glycan array binding signal (z-score),GalNAc(a1-3)Gal,-0.197
same,glycan array binding signal (z-score),GalNAc(b1-3)GalNAc,-0.186
same,glycan array binding signal (z-score),GalNAc3S(b1-4)GlcNAc,2.31
same,glycan array binding signal (z-score),Glc(b1-4)Glc,-0.161
